This note sets out measurements from PubChem BioAssay (NCI).

What all share (experiment): NCI-60 one-dose screen, 48 h (100 = growth as untreated, 0 = no growth, -100 = all killed)
Common to all, as to settings: 10 µM unless noted

In experiment [1] the test system is NCI-H23 lung.
The test system of experiment [2] is NCI-H226 lung.
In experiment [3] the test system is NCI-H322M lung.
For experiment [4], the system named is HOP-62 NSCLC.
In experiment [5] the test system is NCI-H460 lung.
Experiment [6] has as its system HOP-92 NSCLC.
In experiment [7] the test system is NCI-H522 lung.
Experiment [8] has as its system A549/ATCC NSCLC.
Experiment [9] relates to 786-0 renal.
Experiment [10] has as its system COLO 205 colon.
The test system of experiment [11] is DU-145 prostate.
The test system of experiment [12] is K-562 leukemia.
For experiment [13], the system named is MALME-3M melanoma.
The test system of experiment [14] is MDA-MB-231 breast.
Experiment [15] concerns RXF 393 renal.
The subject of experiment [16] is SF-268 CNS.
In experiment [17] the test system is SF-295 CNS.
Experiment [18] relates to SF-539 CNS.
In experiment [19] the test system is UACC-257 melanoma.
Experiment [20] has as its system M14 melanoma.

Compounds without any hit were thinned out: in the full panel of roughly 83,000, 20% have a hit.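 Step 1: grow cells in 96-well plates. Step 2: add test compound at a single concentration. Step 3: incubate 48 h. Step 4: record percent growth.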 Values without a mark were called inactive. Calls of active or inactive are those of the source. How the source made its calls: active means growth percent below 10; inactive means the rest.

`Cn1cc(-c2nc(-c3c[nH]c4c(Cl)nccc34)cs2)c2ccccc21`: the growth in [1] was 98.6%; in experiment [2], 103%; in experiment [3] it was 99.4%; in experiment [4], 92.5%; in experiment [5], 95.5%; in experiment [6], 80.4%. For the same molecule, the growth in [7] was 85.5%; in [8] it was 66.7%; in [9], 87.4%; in experiment [10] it was 102%; in experiment [11] it was 92.6%; in experiment [12], 89.3%. The growth in experiment [13] is 113%; in [14], 98.9%; in experiment [15] it was 90.4%; in [16] it was 98.5%; in experiment [17], 103%; in experiment [18], 90.5%. Further, the growth was 71.8% in experiment [19] and 97.2% in experiment [20].
As for `CS(=O)(=O)c1cccc(Nc2ncc3cc(-c4ccccc4Cl)ccc3n2)c1`, the growth was 26.7% in experiment [1]; 31.1% in experiment [2]; 26.8% in experiment [3]; 15.3% in [4]; 5.47% (active) in experiment [5]; -1.06% (active) in experiment [6]. For the same molecule, the growth was -44.3% (active) in [7]; 13.8% in experiment [8]; 12.2% in [9]; -8.05% (active) in [10]; 18.6% in [11]; 1.05% (active) in experiment [12]. Also, the growth in experiment [13] is 11.8%; in experiment [14], 3.46% (active); in [15], -14.3% (active); in experiment [16], 19.9%; in experiment [17] it was 20.9%; in [18], -10.5% (active). In addition, the figures for the growth in experiment [19] and in experiment [20] were 24.8% and 5.89% (active), respectively.
For `COc1ccc(/C=C2/CCc3cc4ccc(OC)cc4[o+]c32)c(O)c1`, the growth in experiment [1] was 72.7%; in [2], 81.5%; in experiment [3], 84.6%; in experiment [4], 95.9%; in experiment [5] it was 25.3%; in [6], 56.1%. For the same molecule, the growth in experiment [7] was 77.5%; in [8] it was 94.9%; in experiment [9], -6.35% (active); in experiment [10], 84.1%; in [11], 76.7%; in experiment [12], 39.1%. For the same molecule, the growth in experiment [13] is 16.9%; in [14] it was 36.7%; in [15], 71.4%; in experiment [16] it was 82.2%; in experiment [17], 106%; in [18] it was 109%. In addition, the growth in experiment [19] was 87.4%; in [20], 26%.
`O=C(Nc1ccc2c(c1)-c1ccccc1C2)C1CC(=O)N(c2ccc3c(c2)OCO3)C1` (stereo not given): the growth was 51.6% [50 µM] in [1]; 30.2% [50 µM] in experiment [2]; 55.9% [50 µM] in [3]; 70.7% [50 µM] in [4]; 32.9% [50 µM] in experiment [5]; 65% [50 µM] in [6]. Besides, the growth in [7] was 77.5% [50 µM]; in experiment [8], 66.7% [50 µM]; in [9] it was 30.9% [50 µM]; in experiment [10] it was 86.2% [50 µM]; in experiment [11] it was 52.1% [50 µM]; in experiment [12] it was 57.5% [50 µM]. Further, the growth in [13] is 58.1% [50 µM]; in experiment [14], 59.9% [50 µM]; in experiment [15] it was 56.6% [50 µM]; in [16], 69.2% [50 µM]; in [17], 47% [50 µM]; in [18], -60.7% [50 µM] (active). Also, the growth was 69.5% [50 µM] in experiment [19] and 62.7% [50 µM] in [20].
Consider `O=C1CCc2c(sc3[nH]c(=S)n(-c4cc(C(F)(F)F)cc(C(F)(F)F)c4)c(=O)c23)C1`, for which the growth is -10.7% (active) in experiment [1]; -19% (active) in experiment [2]; 9.28% (active) in [3]; -27.1% (active) in experiment [4]; 5% (active) in experiment [5]; -61.8% (active) in experiment [6]. Moreover, the growth in experiment [7] is -46.6% (active); in experiment [8] it was 5.85% (active); in experiment [9], 18.1%; in experiment [10], -80% (active); in experiment [11], 25.2%; in [12] it was 22.5%. The growth in [13] is -16.7% (active); in [14], -42.5% (active); in [15], -3.65% (active); in experiment [16] it was 19.3%; in experiment [17] it was -21.8% (active); in experiment [18], -51.1% (active). Moreover, the figures for the growth in [19] and in experiment [20] were -25.4% (active) and 23.6%, respectively.
With `C1=C2CCCC3=Cc4ccccc4OC23Oc2ccccc21`, the growth in experiment [1] was 42.3%; in [2], 56.4%; in experiment [3], 50.8%; in experiment [4], 41.6%; in experiment [5], 13.5%; in experiment [6] it was 61.4%. Besides, the growth was 3.9% (active) in experiment [7]; 32.7% in experiment [8]; 26.4% in experiment [9]; 25.4% in [10]; 28.1% in experiment [11]; 15.3% in experiment [12]. In addition, the growth is 56.8% in experiment [13]; 43.5% in experiment [14]; 9.77% (active) in [15]; 31.6% in experiment [16]; 11.3% in [17]; 7.81% (active) in experiment [18]. Besides, the growth in [19] was 40.1%; in experiment [20] it was 19.2%.
As for `CN1CCN(c2ccc(Nc3ncc4[nH]c(=O)n(Cc5ccccc5N)c4n3)cc2)CC1`, the growth in experiment [1] is 97.5%; in [2], 80.3%; in experiment [3], 100%; in [4], 77.8%; in experiment [5] it was 102%; in experiment [6] it was 85.5%. In addition, the growth in experiment [7] is 77.1%; in experiment [8], 97.5%; in experiment [9], 84.1%; in experiment [10], 107%; in [11] it was 103%; in [12], 69.8%. Moreover, the growth was 83.9% in experiment [13]; 83.8% in experiment [14]; 83.8% in [15]; 72.8% in experiment [16]; 98.2% in experiment [17]; 80.9% in experiment [18]. Moreover, the results for the growth in experiment [19] and in experiment [20] were 112% and 95.9%, respectively.
Turning to `CCN1C(=O)N(CC)C2C1NN=c1s/c(=C3\C(=O)N(C)c4ccccc43)c(=O)n12` (stereo not given), the growth is 37% in [1]; 96.7% in experiment [2]; 48.4% in experiment [3]; 29.8% in experiment [4]; 6.21% (active) in experiment [5]; 56.8% in [6]. Besides, the growth is 21.7% in [7]; 35.1% in [8]; 36.9% in [9]; 8.01% (active) in experiment [10]; 11.9% in experiment [11]; 9.16% (active) in experiment [12]. The growth in [13] was 40.8%; in experiment [14], 33.9%; in experiment [15], -14.1% (active); in experiment [16], 70.5%; in [17] it was 7.04% (active); in experiment [18] it was -24.7% (active). For the same molecule, the growth in experiment [19] was 94.6%; in experiment [20], 43.1%.
